The source of these data is the supplement of paper PMC10981050.

Structures can show the parent of a compound that is named as a salt.

This experiment has as its system MARIMO. Put plainly: cell viability relative to vehicle control; higher = less cytotoxic. As to conditions: 10 µM; SRSF2 genotype: SRSF2 P95H/wt. Put shortly: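 CRISPR-edited SRSF2 P95 mutant and isogenic wild-type clones of four leukaemia lines were screened against Selleck bioactive, kinase and epigenetic probe libraries, with identity-inconsistent compounds removed. Compounds were acoustically dispensed into 384-well plates at a single 10 µM dose, with 2000 cells in 50 µL medium per well. After 48 h, supernatant was removed and CellTiter-Glo luminescence was read. Viability was expressed as percent of the on-plate DMSO vehicle control, analysed in Genedata Screener.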
What is called cell viability is a read-out of living cells in per cent, often relative to untreated cells. Take `COC(=O)c1ccc(O)c(C(=O)OC)c1` [Dimetghyl 4-Hydroxyisophthalate]: the cell viability was found to be 95.2%.

On to `CN1CCN(c2cccc(Nc3nc4c(-c5ccc(S(C)(=O)=O)cc5)cccn4n3)c2)CC1`, for which the cell viability turned out to be 67.1%.

Take `NS(=O)(=O)c1cc2c(cc1Cl)NC(C(Cl)Cl)NS2(=O)=O` (stereo not given) [Trichlormethiazide (Achletin)]: the cell viability is 108%.

In the case of `Nc1[nH]cnc2ncnc1-2` [Adenine hydrochloride], the cell viability is 98.5%.

For `Nc1ccc(C(=O)O)c(O)c1` [Sodium 4-Aminosalicylate], the cell viability was 85.7%.

Take `O=c1c(-c2ccc(O)cc2)coc2cc(O[C@@H]3O[C@H](CO)[C@@H](O)[C@H](O)[C@H]3O)cc(O)c12` [Genistin (Genistoside)]: the cell viability was 94.6%.

Regarding `CC(C)=CCC[C@](C)(O[C@@H]1O[C@H](CO[C@@H]2OC[C@H](O)[C@H](O)[C@H]2O)[C@@H](O)[C@H](O)[C@H]1O)[C@H]1CC[C@]2(C)[C@@H]1[C@H](O)C[C@@H]1[C@@]3(C)CC[C@H](O[C@@H]4O[C@H](CO)[C@@H](O)[C@H](O)[C@H]4O[C@@H]4O[C@H](CO)[C@@H](O)[C@H](O)[C@H]4O)C(C)(C)[C@@H]3CC[C@]12C` [Ginsenoside Rb2], the cell viability is 88.4%.

With `COc1ccc(COc2ccc(Cc3cnc(N)nc3N)cc2OC)cc1`, the cell viability stood at 84%.

Take `CCN(CC)CCCC(C)Nc1c2ccc(Cl)cc2nc2ccc(OC)cc12` (stereo not given) [Quinacrine Dihydrochloride Dihydrate]: the cell viability was 1.66%.

Turning to `Cc1c(-c2ccnn2C)cc(C(=O)NCc2ccc(S(C)(=O)=O)cn2)c(=O)n1-c1cccc(C(F)(F)F)c1`, the cell viability came to 112%.

For `O=C(O)Cc1ccc2c(c1)C(=O)c1ccccc1CO2` [Isoxepac], the cell viability is 106%.

For `CC1(C)S[C@@H]2[C@H](NC(=O)Cc3ccccc3)C(=O)N2[C@H]1C(=O)O` [Penicillin G Sodium], the cell viability was found to be 98.5%.

Turning to `O=[N+]([O-])c1ccc(Sc2cccc[n+]2[O-])c2nonc12`, the cell viability was found to be 0.65%.

Consider `COC(=O)c1cc(OC)c2c(c1-c1c(C(=O)OC)cc(OC)c3c1OCO3)OCO2` [Bifendate], for which the cell viability came out at 101%.

Regarding `N#Cc1ccc(-c2c(-c3ncn[nH]3)sc(N3CCOCC3)c2C#N)c(F)c1`, the cell viability was 47.4%.

As to `Cc1ncc(CCCN(C)C)cc1Nc1ncc2c(n1)-c1ccc(C(F)(F)F)cc1NC(=S)C2`, the cell viability is 49.5%.

`Nc1ccccc1NC(=O)c1cnccn1`: the cell viability is 76.7%.

Consider `N[C@@H]1CCCN(c2c(/C=C3\SC(=O)NC3=O)cccc2-c2ccccc2)C1`, for which the cell viability worked out at 83.9%.

For the compound `O=C(O)CCCC[C@@H]1CCSS1` (racemic) [Thioctic acid], the cell viability turned out to be 93.1%.

In the case of `COc1cn(-c2ccc(-n3cccn3)cc2F)nc(-c2ccnn2-c2ccccc2)c1=O`, the cell viability was 97.5%.

With `COc1ccc(S(=O)(=O)N(CCO)c2ccccc2CN(C)C/C=C/c2ccc(Cl)cc2)cc1` [KN-93 Phosphate], the cell viability is 33.5%.

For the compound `CC(C)OC(=O)C(C)(C)Oc1ccc(C(=O)c2ccc(Cl)cc2)cc1` [Fenofibrate (Tricor, Trilipix)], the cell viability was 79.2%.

Take `Cc1cc2c3c([n+](C)c4ccc(F)cc4c3c1)-c1cc(F)ccc1N2C` [RHPS 4 methosulfate]: the cell viability was 52.5%.

In the case of `COc1cc(Nc2ncc(F)c(Nc3ccc4c(n3)NC(=O)C(C)(C)O4)n2)cc(OC)c1OC`, the cell viability came to 83.7%.

Regarding `COc1cc2ncnc(Nc3ccc(Oc4ccccc4)cc3C)c2cc1OC`, the cell viability is 81.1%.

`Cn1cc(-c2ccc(S(=O)(=O)n3ccc(/C=C/C(=O)Nc4ccccc4N)c3)cc2)cn1`: the cell viability was determined as 6.4%.

In the case of `Cn1cc(CNCC2CCN(c3ncc(C(=O)NO)cn3)CC2)c2ccccc21`, the cell viability turned out to be 7.96%.

As to `N[C@@H]1CN(c2c(F)cc3c(=O)c(C(=O)O)cn([C@@H]4C[C@@H]4F)c3c2Cl)CC12CC2` [Sitafloxacin hydrate], the cell viability is 104%.

On to `COC(=O)C1=C(C)NC(C)=C(C(=O)OC(C)C)C1c1cccc2nonc12` (stereo not given) [Isradipine (Dynacirc)], for which the cell viability is 99.4%.

As for `O=C(Nc1nccs1)C(c1cc(F)ccc1O)N1Cc2ccccc2C1=O` (stereo not given), the cell viability amounted to 94.6%.

With `Nc1cc(F)ccc1NC(=O)/C=C/c1cnn(C/C=C/c2ccccc2)c1`, the cell viability amounted to 77.8%.

Turning to `C=C1[C@H](O)C[C@H]2[C@@H](/C=C(\C)C(=O)[C@@]3(O)C[C@H](C)[C@H](O)[C@@H]3[C@H]1O)C2(C)C`, the cell viability is 93.7%.

In the case of `O=C(Nc1cccc(C(F)(F)F)c1)Nc1cc(S(=O)(=O)NC2CC2)ccc1-c1ccsc1`, the cell viability worked out at 94.2%.

Take `CC(C)(NS(=O)(=O)c1ccc2c(Cl)cnc(N=C(N)N)c2c1)C(=O)O`: the cell viability was 101%.

As for `C[C@]12CCC3=C4CCC(=O)C=C4CC[C@H]3[C@@H]1CC[C@@]2(O)CC#N` [Dienogest], the cell viability came out at 93%.

Consider `Cc1ccc(NS(=O)(=O)c2ccc3c(c2)C2C=CCC2C(c2ccc(C(=O)O)cc2)N3)cc1C` (stereo not given), for which the cell viability turned out to be 102%.

Take `CC(=O)O[C@]1(C(C)=O)CC[C@H]2[C@@H]3C[C@H](C)C4=CC(=O)C=C[C@]4(C)[C@@]3(F)[C@@H](O)C[C@@]21C` [Fluorometholone Acetate]: the cell viability was determined as 96.4%.

`Cc1cccc(-c2[nH]c(C(C)(C)C)nc2-c2ccc3nccnc3c2)n1`: the cell viability came to 108%.

On to `COc1ccc(Cn2ccc3ccc(C(=O)NO)cc32)cc1`, for which the cell viability is 65.9%.

For `COc1cc(C(=O)O)ccc1NC(=O)[C@@H]1N[C@@H](CC(C)(C)C)[C@](C#N)(c2ccc(Cl)cc2F)[C@H]1c1cccc(Cl)c1F` [Idasanutlin (RG-7388)], the cell viability is 116%.
